# According to PubChem BioAssay:
# Active and inactive are the calls of the source.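 How the source made its calls, unless noted: active means visually confirmed hit in the image check and inhibition above 20%; inconclusive means visually confirmed hit but inhibition not above 20%; inactive means no visual hit in the image check.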
# Tests used:
# [1] = inhibitors of TNFa-induced NFkB p65 translocation, primary screen, imaging, HUVEC, MLSMR starter and 10KST1 sets (AID 438;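 active means inhibition above 20% together with a positive visual image hit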;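 further: compound added about 3h40 before a 20 min TNFalpha stimulation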;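 on inhibition: signal is the nuclear over cytoplasmic p65 intensity ratio per well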); conditions: HUVEC TNFa-induced p65 nuclear translocation; cell count: measured here: nuclei count (cytotoxicity indicator), at 2.08 µM; inhibition: at 2 µM, stronger effect = higher value, 0% TNFa-plus-vehicle, 100% no-TNFa wells
# [2] = reduction of polyQ htt aggregates in cells – imaging, exon1htt(103Q)mCFP cells, high-content imaging, primary screen (AID 483;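 active means visual image review flags a hit and inhibition of aggregation exceeds 20%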;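 further: compound exposure lasted 3 days before fixation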;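 on nuclei count: percent of the per-plate median nuclei count of sample wells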); conditions: exon1htt(103Q)mCFP cell line, aggregate imaging, at 2 µM; inhibition of aggregation: stronger effect = higher value; nuclei count: measured here: cell count, toxicity
# [3] = endothelial E-selectin expression blockers – imaging, HUVEC, immunofluorescence, MLSMR starter and 10KST1 sets, primary screen (AID 487); conditions: HUVEC TNFalpha-induced E-selectin immunofluorescence imaging, at 2 µM; inhibition: stronger effect = higher value; nuclei count: measured here: cell number, toxicity;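 on inhibition: signal is fraction of cell area covered by stained E-selectin grains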;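 on nuclei count: 100% = median nuclei count of all wells on the same plate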
# [4] = target: Voltage-gated potassium channel subunit beta-2 (Rattus norvegicus) (UniProt P62483); assay: inhibitors of rat Kvbeta2 reductase activity – biochemical, NADPH fluorescence, primary screen (AID 622;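 active means fluorescence slope higher than the sample average by over 3 SD, cut at about -0.22 in these data, passing the limit was not always enough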;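 further: slope of raw intensity against log time taken from 70 to 1610 s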); conditions: recombinant KvBeta, 4-cyanobenzaldehyde reduction, at 10 µM, stronger effect = higher value
# [5] = target: Voltage-gated potassium channel subunit beta-2 (Rattus norvegicus) (UniProt P62483); assay: enhancers of rat Kvbeta2 NADPH turnover – biochemical, NADPH fluorescence, primary screen (AID 623;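 active means NADPH fluorescence slope more negative than the mean of all samples by about 3 SD, 99.7% confidence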;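 further: fluorescence intensity change per second fitted from 20 to 320 s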); conditions: Recombinant KvBeta, NADPH fluorescence decrease slope, 10 min; at 10 µM; stronger effect = lower value
# [6] = target: Alpha-2C adrenergic receptor (Homo sapiens) (UniProt P18825); assay: compounds altering alpha2C-coupled GIRK flux – cell-based, HEK293 alpha2C/GIRK1/2, thallium flux, primary screen (AID 624;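 active means fluorescence slope after compound addition differing from the mean of all screened samples at 99.7% confidence, in either direction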;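 further: slope of fluorescence ratio to pre-addition baseline per second over 15 to 24 s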); conditions: thallium flux BTC fluorescence, at 10 µM, actives lie on both sides
# [7] = blockers of RIG-like receptor reporter activation – cell-based, Sendai virus stimulus, luciferase, 10K MLSCN set, TLR/RLR signaling modifier project, primary screen (AID 602276;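 active means inhibition at or above 50% at 10 µM; inactive means inhibition below 50%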;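 further: firefly luciferase from ISG56 promoter only with Renilla not read in this screen; 0% = Sendai virus plus DMSO and 100% = medium plus DMSO without virus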); conditions: HEK293 RL24 IRF3 luciferase reporter, at 10 µM, stronger effect = higher value
# [8] = TLR3 IRF3 reporter activation blockers – cell-based, poly I:C stimulus, luciferase, 10K MLSCN set, primary screen (AID 602277;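 active means inhibition of the reporter signal at or above 50%; inactive means inhibition below 50%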); conditions: HEK293-TLR3 RL24 IRF3 luciferase reporter, at 10 µM, stronger effect = higher value
# Voltage-gated potassium channel subunit beta-2 (Rattus norvegicus), sequence (P62483 whole entry, looked up): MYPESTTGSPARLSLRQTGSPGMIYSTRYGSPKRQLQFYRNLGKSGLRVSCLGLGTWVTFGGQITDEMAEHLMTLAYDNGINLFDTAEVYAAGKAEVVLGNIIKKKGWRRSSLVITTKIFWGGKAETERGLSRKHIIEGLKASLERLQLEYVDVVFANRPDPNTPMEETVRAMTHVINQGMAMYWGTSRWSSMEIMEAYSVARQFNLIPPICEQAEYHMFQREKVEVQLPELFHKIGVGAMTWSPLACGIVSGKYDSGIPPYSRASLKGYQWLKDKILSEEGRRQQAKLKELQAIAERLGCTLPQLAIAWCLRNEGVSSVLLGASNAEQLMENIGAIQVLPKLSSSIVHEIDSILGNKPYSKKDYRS
# Alpha-2C adrenergic receptor (Homo sapiens), sequence (P18825 whole entry, looked up): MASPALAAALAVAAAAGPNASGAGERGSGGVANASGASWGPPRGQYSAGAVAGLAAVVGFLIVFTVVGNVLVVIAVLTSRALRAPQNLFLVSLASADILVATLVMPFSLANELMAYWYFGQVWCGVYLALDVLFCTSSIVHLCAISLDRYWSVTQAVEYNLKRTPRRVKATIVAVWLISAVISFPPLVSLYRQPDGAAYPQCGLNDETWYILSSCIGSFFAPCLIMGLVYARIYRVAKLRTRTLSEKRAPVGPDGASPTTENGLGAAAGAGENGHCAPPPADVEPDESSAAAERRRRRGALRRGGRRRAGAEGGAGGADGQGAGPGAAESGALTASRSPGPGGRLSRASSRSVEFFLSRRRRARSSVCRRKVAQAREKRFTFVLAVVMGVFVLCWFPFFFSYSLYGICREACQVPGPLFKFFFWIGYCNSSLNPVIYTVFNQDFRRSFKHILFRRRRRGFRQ
SMILES,cell count [1],inhibition [1],inhibition of aggregation [2],nuclei count [2],inhibition [3],nuclei count [3],fluorescence slope [4],NADPH fluorescence slope [5],slope [6],inhibition [7],inhibition [8]
Cc1cc(=O)oc2ccc(OCC(=O)N(Cc3ccc(F)cc3)Cc3ccco3)cc12,751,2.2% (inactive),-0.1% (inactive),95.6%,-150% (inactive),107%,-0.493 (inactive),2.4e-05 (inactive),0.00494 (inactive),-10.8% (inactive),-19% (inactive)
Cc1cccc2c1N(CC(=O)OC(C)C)C(=O)C2=O,854,0% (inactive),-1.4% (inactive),105%,-67.4% (inactive),121%,-0.612 (inactive),-6.4e-06 (inactive),0.00621 (inactive),-2.09% (inactive),29% (inactive)
COc1ccccc1-c1nc(SCc2ccccn2)n[nH]1,509,8.9% (inactive),2.6% (inactive),99.6%,32.9% (inactive),96.4%,-0.605 (inactive),-2.8e-05 (inactive),0.0058 (inactive),-21% (inactive),-28.9% (inactive)
CN(C)CCCN1C(=O)c2oc3ccc(Cl)cc3c(=O)c2C1c1cccnc1 (stereo unspecified),611,-3.3% (inactive),-16.3% (inactive),112%,-27% (inactive),122%,-0.546 (inactive),-5.3e-05 (inactive),0.00766 (inactive),13.5% (inactive),39% (inactive)
CCOC(=O)C1CCN(C(=O)CN(c2ccc(Cl)c(C(F)(F)F)c2)S(C)(=O)=O)CC1,648,-23.5% (inactive),-18.2% (inactive),107%,8.7% (inactive),52.3%,-0.453 (inactive),-1.4e-05 (inactive),0.0048 (inactive),11.7% (inactive),16.6% (inactive)
CCOC(=O)c1c(N)nn(C(=O)C(C)C)c1-c1ccccc1,690,-2.1% (inactive),-5.4% (inactive),112%,4.3% (inactive),109%,-0.529 (inactive),-1.3e-05 (inactive),0.00581 (inactive),-23.8% (inactive),-5.01% (inactive)
c1nc(NCC2(N3CCOCC3)CCCCC2)c2ccsc2n1,303,17.8% (inactive),-2.2% (inactive),93%,20.6% (inactive),87.7%,-0.612 (inactive),-1e-05 (inactive),0.00518 (inactive),-0.86% (inactive),23.1% (inactive)
CCCCOCCCNC(=O)COc1ccccc1,360,-3.4% (inactive),-12.1% (inactive),113%,-3.5% (inactive),114%,-0.398 (inactive),-6.8e-05 (inactive),0.00485 (inactive),17.8% (inactive),29.4% (inactive)
Cc1cc(NCCN2CCOCC2)n2nc(C)c(-c3ccccc3)c2n1,685,-8.9% (inactive),-34.5% (inactive),118%,-43.4% (inactive),110%,-0.573 (inactive),-2.5e-05 (inactive),0.00587 (inactive),4.53% (inactive),3.88% (inactive)
CCN(CCNC(=O)C1CCN(S(=O)(=O)c2cccc3cccnc23)CC1)c1ccccc1,614,5.8% (inactive),-11% (inactive),112%,2.5% (inactive),108%,-0.569 (inactive),2.5e-05 (inactive),0.00561 (inactive),11.9% (inactive),12.7% (inactive)
CCN(CC)S(=O)(=O)c1ccc(C(=O)N2CCN=C2SCc2cccnc2)cc1,213,-3.9% (inactive),-5.6% (inactive),99.7%,-32.1% (inactive),122%,-0.587 (inactive),-1.9e-05 (inactive),0.0061 (inactive),-1.95% (inactive),9.81% (inactive)
CCOC(=O)CSc1nn(C)c(=S)s1,723,0.6% (inactive),-4.4% (inactive),108%,-19.1% (inactive),104%,-0.573 (inactive),-1.7e-05 (inactive),0.00733 (inactive),3.99% (inactive),21.1% (inactive)
CC(C)(C#N)Nn1cnnc1,609,5.3% (inactive),13.2% (inactive),109%,-1.2% (inactive),110%,-0.237 (inactive),-1.3e-05 (inactive),0.00429 (inactive),11.7% (inactive),21.2% (inactive)
COC(=O)C1=C(C)NC(C)=C(C(=O)OC)C1C(=O)OC1CCCCC1=O (stereo unspecified),487,8.7% (inactive),32.7% (inactive),87.8%,61.1% (active),80.2%,-0.425 (inactive),-3.3e-06 (inactive),0.00528 (inactive),1.65% (inactive),27.7% (inactive)
CN1CCN(S(=O)(=O)c2ccc(NC(=O)c3ccc(F)cc3)cc2)CC1,624,0% (inactive),-2.2% (inactive),105%,-22.1% (inactive),85%,-0.424 (inactive),-2.3e-05 (inactive),0.00505 (inactive),0.12% (inactive),-12.3% (inactive)
COCCNC(=O)C(C)N(c1ccc(Oc2ccccc2)cc1)S(C)(=O)=O (stereo unspecified),333,2.5% (inactive),-15.1% (inactive),98.6%,-21.7% (inactive),111%,-0.445 (inactive),-6.4e-05 (inactive),0.00568 (inactive),14.7% (inactive),23.7% (inactive)
O=C(O)c1cccc(NC(=O)C2C3C=CC(C3)C2C(=O)OCC(F)(F)C(F)F)c1 (stereo unspecified),683,8.3% (inactive),28.9% (inactive),47.7%,-33.6% (inactive),98.7%,-0.38 (inactive),-3.4e-05 (inactive),0.00482 (inactive),10.2% (inactive),26% (inactive)
CN(C)c1cccc(NC(=O)CCc2ccccc2)c1,503,-5.1% (inactive),-5.3% (inactive),106%,-7.2% (inactive),95.9%,-0.594 (inactive),9.8e-06 (inactive),0.00703 (inactive),-9.67% (inactive),-5.4% (inactive)
CCCc1cc(Nc2cccc(OC)c2)n2ncnc2n1,708,-9.9% (inactive),-22.9% (inactive),100%,-8.3% (inactive),111%,-0.321 (inactive),-3e-05 (inactive),0.00589 (inactive),12.1% (inactive),16.3% (inactive)
CCN(CC)C(=O)Oc1ccc(NC(C)=O)cc1,383,2.1% (inactive),1.1% (inactive),99.8%,-27.3% (inactive),102%,-0.431 (inactive),-6.8e-05 (inactive),0.00611 (inactive),-1% (inactive),23% (inactive)
CC1CCN(S(=O)(=O)c2ccc3[nH]c(=O)cc(C(=O)O)c3c2)CC1,323,-20.8% (inactive),8.5% (inactive),129%,-20% (inactive),104%,-0.463 (inactive),-0.000161 (inactive),0.00662 (inactive),-2.34% (inactive),13% (inactive)
CCOc1ccc(N(CC(=O)NC2CCCC2)S(=O)(=O)c2c(C)[nH]c(=O)[nH]c2=O)cc1,552,14% (inactive),15.7% (inactive),107%,-159% (inactive),132%,-0.518 (inactive),-5.9e-05 (inactive),0.00723 (inactive),4.96% (inactive),15.6% (inactive)
O=C(OCC#CCSc1nnc(-c2ccncc2)o1)c1cccs1,513,5.2% (inactive),-4.1% (inactive),104%,-19.4% (inactive),102%,-0.426 (inactive),-2e-05 (inactive),0.00642 (inactive),1.96% (inactive),24.8% (inactive)
O=C(NS(=O)(=O)c1ccc(NC(=O)C2CCCO2)cc1)c1ccccc1 (stereo unspecified),577,-6% (inactive),2.1% (inactive),110%,-46.8% (inactive),125%,-0.328 (inactive),-5.2e-05 (inactive),0.00463 (inactive),11.4% (inactive),17.7% (inactive)
O=C(c1cccs1)N(Cc1ccco1)Cc1cc2ccccc2[nH]c1=O,420,6.2% (inactive),-7.1% (inactive),107%,-40% (inactive),84.3%,-0.343 (inactive),-3.2e-05 (inactive),0.00483 (inactive),-11% (inactive),-8.09% (inactive)
CCOc1ccc(N(CC(=O)Nc2ccc(F)c(F)c2)S(=O)(=O)c2c(C)noc2C)cc1,758,-0.6% (inactive),25.8% (inactive),130%,-35.5% (inactive),109%,-0.521 (inactive),-4.9e-05 (inactive),0.00774 (inactive),13% (inactive),30.3% (inactive)
